An excerpt weighted towards active compounds, which were near 4.5% of everything screened.
Beta cell apopt: inhibitors of cytokine-induced beta cell apoptosis, primary screen, luminescence | INS-1E cytokine-induced death, ATP luminescence, 48 h; percent of positive-control rescue, neutral wells zero | protection from apoptosis, % (concentration not given with the values) | 0.8% of 300,000 active;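 active = Every replicate reaches about 75%, or at least half do and their mean reaches it too, limit read from the data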;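 also: 0% = cytokine-treated negative control wells and 100% = positive control rescue; higher means more ATP so stronger rescue from cytokine killing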
CSC inhib: cancer stem cell viability inhibitors, primary screen, luminescence; cancer stem cell-like cells viability; inhibition, % at 7.5 µM; 1.1% of 300,000 active; in the data active = inhibition above about 75%; tested in HMLE shEcad cells
Jurkat NFkB inh: inhibitors of induced NF-kB luciferase reporter, primary screen, TCR NF-kB activation inhibitor project, cell-based, luminescence, uHTS | Jurkat, PMA/ionomycin-induced NF-kB luciferase reporter | 0.53% of 330,000 active | inhibition, % at 4 µM; in the data active = inhibition above about 50%
Gli-Sufu antag: Gli-Sufu pathway antagonists, primary screen, luciferase luminescence, Sufu-KO-LIGHT cells, uHTS. inhibition, % at 5 µM. 0.74% of 340,000 active. Sufu-KO-LIGHT fibroblasts, Gli luciferase reporter luminescence. AID 588413, 2011;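 active = inhibition above about 55%, limit read from the data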;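 also: 0% = DMSO-treated cells and 100% = wells with medium but no cells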
Mdm2-MdmX inh: inhibitors of human Mdm2-MdmX association, primary screen, cell-based, luminescence, split luciferase, SaOS-2, uHTS; Protein Mdm4 (Homo sapiens) + E3 ubiquitin-protein ligase Mdm2 (Homo sapiens), …; SaOS-2 split-luciferase Mdm2/MdmX complementation; inhibition, % at 8 µM; 3% of 330,000 active; AID 485346, 2010;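 active = inhibition of at least 50% at 8 µM in the primary screen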
Target sequence (O15151 whole entry, looked up): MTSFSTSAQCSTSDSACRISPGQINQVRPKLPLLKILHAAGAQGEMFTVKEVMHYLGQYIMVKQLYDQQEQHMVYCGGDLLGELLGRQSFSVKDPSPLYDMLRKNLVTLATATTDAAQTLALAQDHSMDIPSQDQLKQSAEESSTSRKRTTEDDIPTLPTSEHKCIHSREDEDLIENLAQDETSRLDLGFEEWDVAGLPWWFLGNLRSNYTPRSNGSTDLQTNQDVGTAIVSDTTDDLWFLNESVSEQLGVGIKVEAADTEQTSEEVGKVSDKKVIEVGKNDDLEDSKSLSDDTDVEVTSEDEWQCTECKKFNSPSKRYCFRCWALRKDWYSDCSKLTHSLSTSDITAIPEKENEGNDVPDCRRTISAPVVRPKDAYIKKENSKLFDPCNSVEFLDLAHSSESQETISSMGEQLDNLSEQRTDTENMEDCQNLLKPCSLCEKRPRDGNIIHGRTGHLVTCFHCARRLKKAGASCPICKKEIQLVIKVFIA
Target sequence (Q00987 whole entry, looked up): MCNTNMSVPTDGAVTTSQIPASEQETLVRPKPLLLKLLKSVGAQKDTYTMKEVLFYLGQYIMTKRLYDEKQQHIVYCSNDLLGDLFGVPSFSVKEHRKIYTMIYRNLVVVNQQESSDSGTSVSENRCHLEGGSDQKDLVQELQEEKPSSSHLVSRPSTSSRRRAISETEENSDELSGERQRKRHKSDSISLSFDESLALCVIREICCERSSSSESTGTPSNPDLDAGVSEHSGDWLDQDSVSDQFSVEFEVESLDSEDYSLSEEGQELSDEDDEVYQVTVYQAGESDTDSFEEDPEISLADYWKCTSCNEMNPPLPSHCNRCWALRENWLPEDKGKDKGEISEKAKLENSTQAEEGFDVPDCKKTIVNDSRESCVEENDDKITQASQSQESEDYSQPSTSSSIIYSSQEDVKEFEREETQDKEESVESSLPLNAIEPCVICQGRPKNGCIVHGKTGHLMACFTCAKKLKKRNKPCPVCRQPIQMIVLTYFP
697 NFkB inh: inhibitors of PMA/ionomycin-induced NF-kB reporter, 697 cells, primary screen, B-cell NF-kB inhibitor project, cell-based, luminescence, uHTS. inhibition, % at 4 µM. 0.33% of 330,000 active. 697 B-cell NF-kB luciferase reporter, 16 h; in the data active = inhibition above about 35%
* hit, by the source's call; / = not tested or not shown.

SMILES	Beta cell apopt	CSC inhib	Jurkat NFkB inh	Gli-Sufu antag	Mdm2-MdmX inh	697 NFkB inh
O=C(C(Sc1ccccc1)c1ccccc1)N1CCN(c2ccccc2F)CC1 (centres undefined)	90*	/	0	2	-6	4
Cc1ccc(S(=O)(=O)Nc2cc(Cl)c(O)c3ncccc23)cc1	110*	29	12	69*	40	-30
O=C(CN1C(=O)c2cccc3cccc1c23)N1CCN(c2ccc(F)cc2)CC1	-1	-14	-5	8	6	15
CCc1ccc(-c2nc(CS(=O)CC(=O)NCCCN3CCC(C)CC3)c(C)o2)cc1 (centres undefined)	/	-14	7	17	26	-9
CN(C)c1ccc(/C=C/c2ccc3c4ccccc4ccc3[n+]2-c2ccccc2)cc1	/	/	/	92*	/	/
CCCCCCSc1ccc([C@H]2N[C@@](Cc3ccccc3)(C(=O)OC)[C@H]3C(=O)N(C)C(=O)[C@@H]23)cc1	99*	22	9	5	48	3
O=C(O)c1ccc(C=C(c2nc3ccccc3s2)c2nc3ccccc3s2)cc1	-1	82*	6	30	18	0
O=C1NN(c2ccccc2)C(=O)/C1=C/c1ccc(Sc2cccc3ccccc23)o1	-37	79*	5	2	10	1
COc1ccc(C(=O)/C=C/c2ccc(N3CCCCC3)c([N+](=O)[O-])c2)c(OC)c1	-3	97*	/	11	/	/
Oc1ccc(-c2csc(Nc3ccccn3)n2)c(O)c1	15	103*	-94	-68	-89	-98
Cn1cnc(C(=O)N2CCc3ccccc3C2)c1C(=O)N1CCc2ccccc2C1	-4	/	0	0	-29	2
CNc1nc(SCc2ccccc2Cl)nc2c1CCCC2	5	79*	4	-9	26	10
C/C(=N\NC(=S)Nc1ccccc1C)c1cc2ccccc2o1	78*	28	13	1	19	-1
CCNC(=S)N1N=C2c3ccccc3CCC2C1c1ccc(F)cc1 (centres undefined)	21	82*	42	6	43	-24
CCCCCCCCCc1nc2sc3c(c2c(=O)n1NC(=O)c1ccccc1[N+](=O)[O-])CC(C)(C)OC3	4	107*	10	-12	-7	3
Nc1nonc1-n1nnc(C(=O)N/N=C/c2ccccc2)c1CN1CCc2ccccc21	-1	/	6	-18	8	-8
CCCc1nc2ccccc2c(=O)n1/N=C/c1ccccc1O	97*	17	13	20	5	2
CCc1ccc(Nc2cc(=O)n(C3CCCCC3)c(=O)[nH]2)cc1	12	-8	-15	-15	21	-41
O=C(COc1cccc2ccccc12)N/N=C/c1ccccc1OCc1ccc(C(=O)O)cc1	-6	-12	4	-11	-21	16
CCC1CCCCN1CCCCOc1cccc(Cl)c1 (centres undefined)	3	0	3	7	21	4
CC1=C(C(=O)OC2CCCCCC2)C(c2ccc(C)o2)C2=C(CCCC2=O)N1 (centres undefined)	-1	12	-1	4	14	-1
Cc1ccccc1NC(=S)Nc1cccc2cnccc12	129*	13	34	-5	5	7
CC(C)CC(=O)NC(NC(=S)Nc1sc2c(c1C#N)CCCC2)C(Cl)(Cl)Cl (centres undefined)	21	80*	4	15	48	-27
CCOC(=O)c1cc2c(=Cc3ccc(N(C)C)cc3)c3ccccc3n2[n+]1C	/	/	/	76*	/	/
Cc1ccc(NS(=O)(=O)c2sc3ccc(Cl)cc3c2C)cc1	-5	98*	10	11	17	-14
SMILES	Beta cell apopt	CSC inhib	Jurkat NFkB inh	Gli-Sufu antag	Mdm2-MdmX inh	697 NFkB inh
COc1ccc(OC)c(-c2csc(N(CC3CCCO3)C(=O)C3CCCCC3)n2)c1 (centres undefined)	3	78*	-8	-1	7	11
O=C(N/N=C/c1ccc(O)cc1)c1cc(-c2ccc3c(c2)OCO3)n[nH]1	11	127*	6	-12	23	2
Cc1sc2cc3c(c(C(=O)c4ccccc4)[n+]2c1C)-c1cccc2cccc-3c12	100*	35	/	70*	/	/
CCN1C(=O)C(CC(=O)Nc2ccc(OC)cc2)N(CCCN2CCN(c3ccc(F)cc3)CC2)C1=S (centres undefined)	7	81*	5	-18	28	-4
O=C1/C(=N\S(=O)(=O)c2cccs2)C([n+]2cccc(Cc3ccccc3)c2)=C([O-])c2ccccc21	101*	54	32	19	25	-19
CCOc1ccccc1CNC(=O)c1ccc(NC(=O)C2=CSCCO2)cc1	2	2	-15	8	-5	-18
Cc1cccc(/C=N/NC(=O)c2cc(Br)ccc2O)n1	11	4	9	-1	5	-19
S=C(NCc1ccccc1)Nc1cccc2cnccc12	33	10	18	65*	24	-15
Cc1cc(N2CCN(S(=O)(=O)c3ccc(Cl)cc3)CC2)c2ccccc2n1	81*	40	16	33	36	-80
COc1cc(C2CC(=O)c3cnc(NC(=O)c4ccco4)nc3C2)cc(OC)c1OC (centres undefined)	7	-13	6	-24	11	10
COc1ccc(-n2c(Cc3cccn3C)nnc2SCC(=O)Nc2cccc(Cl)c2)cc1	-11	117*	-10	1	33	-4
Cc1ccc(S(=O)(=O)N2CCC(C(=O)N3CC(C)OC(C)C3)CC2)cc1 (centres undefined)	-1	0	11	1	13	18
Cn1c(O)c(/C=N/Nc2ccccc2)c(=O)n(C)c1=O	-3	89*	9	13	-4	6
COc1ccc(Br)cc1/C=N/NC(=O)c1ccco1	/	-17	-2	16	18	6
COc1cc(/C=N/Nc2nc(=O)[nH]nc2C)cc([N+](=O)[O-])c1O	3	-15	-6	6	-18	8
O=C(COc1cccc(F)c1)Nc1nc(-c2ccncc2)cs1	0	/	1	3	24	5
CCCC(C(=O)Nc1ccc(S(=O)(=O)Nc2nccs2)cc1)c1ccccc1 (centres undefined)	/	/	11	-6	12	-13
Cc1ccc2c(c1)c1c3n2CCN=C3CCC1	-7	/	-14	11	14	-6
CCc1noc(C)c1C(=O)N1CCSC1=Nc1cccc(Cl)c1C	3	5	-11	8	1	4
O=c1c2ccccc2nc(COc2ccccc2)n1/N=C/c1cc([N+](=O)[O-])ccc1O	79*	75*	5	19	25	-55
O=C(CSc1nc2c([nH]c3ccccc32)c(=O)n1-c1ccccc1)N1CCOCC1	6	-6	-29	8	-23	-24
CCC(=O)Nc1ccc(NC(=O)CSc2nc3c(c(=O)n(C)c(=O)n3C)n2CC)cc1	-5	2	-4	-11	9	8

From PubChem
